p53ts 39C tox = kills p53ts cells at the nonpermissive temperature; H1299-p53A138V viability at 39C, ATP luminescence, 24 h; Potency, µM (doses to about 46.1 µM), for inactives: at the highest dose activity change, negative = cell killing, most hits filed as cytotoxic; 130,000 tested, 1.5% active; AID 902; also: potency is read from the fitted curve at half-maximal effect; % is scaled to controls: 0 for no effect and ±100 for the full control effect; nearly all actives have a fitted effect of over 55% in size
HBB splice mod = hemoglobin beta splicing modulation | 65,000 tested, 0.06% active | HBB splicing reporter cell assay, activation; EGFP reporter with mutant IVS2-654 intron; response scale: normalised to 500 nM splice-correcting PNA | Potency, µM (series often up to 46.1 µM), for inactives: at the top dose activation, usual class: activators | AID 925; also: potency is read from the fitted curve at half-maximal effect; 0% is about no effect
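HeLa cells stably expressing EGFP interrupted by mutant beta-globin intron 2 (IVS2-654), 500/well in 2% FCS. Treated with compound for 2 days at 37C. Splicing correction scored as total well GFP intensity (488 nm excitation, 500-520 nm emission); 500 nM antisense PNA served as control.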
Imprint erasure = inducers of genomic imprint erasure in mouse ES cells; Potency, µM (doses to about 60.7 µM), for inactives: at the highest dose activity change, positive = activation, most hits filed as activators; mouse ES Peg3-LacZ reporter, beta-gal luminescence, 40 h; 110,000 tested, 0.02% active; AID 1948; also: potency is read from the fitted curve at half-maximal effect
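Imprint erasure is scored as LacZ activity from the silenced maternal Peg3 allele in feeder-free female ES cells cultured 40 h with LIF. Luminescence is normalized to in-plate negative controls and fitted to the Hill equation.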
p53ts 32C kill = p53ts cell cytotoxicity, permissive temperature | H1299-p53A138V at 32C, ATP luminescence viability, 24 h | Potency, µM (doses to about 46.1 µM), for the others: at the highest dose activity change, negative = cytotoxicity, most hits filed as cytotoxic | 130,000 tested, 0.93% active | AID 924;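 also: potency is read from the fitted curve at half-maximal effect; 0% = DMSO and -100% = full killing by reference compound; nearly all actives have a fitted effect of over 55% in size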
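ATP-content luminescence (ATPlite) read-out after 24 h compound exposure at 32C in H1299-p53A138V cells (600/well). Tested up to 46 uM. Normalized to DMSO (0%) and 100 uM tamoxifen (100% killing); Hill-fit AC50.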
Ub-GFP proteasome = inhibits proteasome, raising ubiquitin-GFP reporter fluorescence | Potency, µM (highest dose often 45.9 µM), inactives show at the highest dose activation (GFP accumulation), hits mostly activators | Ubiquitin-GFP reporter cells, proteasome inhibition, GFP fluorescence; response scale: untreated = 0%, 10 µM MG-132 = 100% | 67,000 tested, under 10 active | AID 526; active = well fitted activation curve with a large enough effect, not every such curve was filed as active; inconclusive = small, poorly fitted or top-dose-only effect, or another doubt; inactive = no such curve, though single readings can be large or run the other way; also: potency is read from the fitted curve at half-maximal effect
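U2OS Ub(G76V)-GFP reporter; O/N plating, 0.5% FBS; cpd 46 uM–2.9 nM, 4 h, 37 °C; GFP+ cell count, 488/515 nm; norm. to basal vs 10 uM MG-132; CRC fit.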
Epigenetic mod = epigenetic modulators derepressing GFP locus in mouse cells. mouse C127i GFP locus derepression, cytometry, 30 h. Potency, µM (doses to about 46.1 µM), inactives show at the top dose GFP derepression (activation). 68,000 tested, 0.09% active. AID 597; also: % of control where 0% means no effect
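Locus derepression in mouse mammary C127i cells whose integrated CMV-GFP reporter is normally silent; GFP expression after 30 h compound treatment was quantified by counting fluorescent cells.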
* = called active by the depositor; u = inconclusive; x = no result given; [ ] = remark or other dose. In the library only some 1.6% were active in any assay of this set; here they are far more common. Unless noted, calls follow the shape of the dose curve; as a rule, active = well fitted curve in the direction sought with a large enough effect; inconclusive = small, poorly fitted or top-dose-only effect, or another doubt; inactive = no such curve, though single readings can be large; an effect the other way counts as inactive or inconclusive.

SMILES	p53ts 39C tox	HBB splice mod	Imprint erasure	p53ts 32C kill	Ub-GFP proteasome	Epigenetic mod
O=c1[nH]c(Nc2nc3ccccc3o2)nc2c1CCCC2	u	x	x	13µM*	x	x
COc1cc2nc(SCC(=O)Nc3ccccc3C)n3nc(CCn4c(C)nc5ccccc54)nc3c2cc1OC	8%	x	5%[10.9 µM]	-1%	x	x
Cc1ccc(NS(=O)(=O)c2ccc3[nH]c4c(c3c2)CCCCCC4)cc1	u	x	-7%[10.9 µM]	-3%	x	x
O=C(Nc1ccc(NC(=O)c2cc3ccccc3o2)cc1)c1ccccc1	-2%	x	-13%[10.9 µM]	-2%	x	x
Cc1ccc(NC(=O)C(=O)NCC(c2cccnc2)N2CCc3ccccc32)cc1Cl (stereo unspecified)	3%	x	9%[10.9 µM]	5%	x	x
Cc1cc(Br)cc(C)c1NC(=O)c1cnc2ccccn2c1=O	-27%	x	3%[10.9 µM]	2%	x	x
CCOC(=O)c1c(NC(=O)c2ccc(S(=O)(=O)N(CC(C)C)CC(C)C)cc2)sc2c1CCN(CC)C2	-24%	x	-12%[10.9 µM]	2%	x	x
COc1ccc(-n2c(=O)c3ccc(C(=O)NCc4ccc(C)cc4)cc3n(CC(=O)Nc3ccc(F)cc3)c2=O)cc1	10µM*	x	5%[10.9 µM]	-24%	x	x
COc1ccccc1-c1noc(-c2ccc(NC3CCCC3)c([N+](=O)[O-])c2)n1	29%	x	-10%[10.9 µM]	-8%	x	x
Cc1cc(C(=O)NC2=NCCS2)cs1	u	2%	-60%	u	4%	0%
Cc1cccc(OCCCCn2c(C3CC(=O)N(c4ccc(C)cc4C)C3)nc3ccccc32)c1 (stereo unspecified)	25µM*	x	-10%[10.9 µM]	u	x	x
CC(=O)c1ccc(NC(=O)CSc2nnc(NC(=O)NC3CCCCC3)s2)cc1	7.9µM*	x	-18%[10.9 µM]	7.1µM*	x	x
Cc1nn(C(C)(C)C)c(OC(=O)c2ccc3c(c2)OCO3)c1S(=O)(=O)c1ccccc1	16µM*	-1%	12%	-19%	8%	4%
CN(C)c1ccc(-c2nc(Nc3ccncc3)c3ccccc3n2)cc1	7.9µM*	0%	x	10µM*	0%	0%[9.22 µM]
CCCCN(C)CCNC(=O)c1cc(-c2ccc(Cl)s2)nc2ccccc12	13µM*	x	-9%[10.9 µM]	7%	x	x
COc1ccc2nc(-c3ccc(N)cc3)[nH]c2c1	u	x	x	16µM*	x	x
CCCOc1ccc(CC2C(=O)Nc3ccc(Br)cc32)cc1 (stereo unspecified)	20µM*	x	-6%[10.9 µM]	u	x	x
CC1CCCN(CCCNC(=O)c2ccc3c(c2)N(Cc2cccc(Cl)c2)C(=O)c2ccccc2S3(=O)=O)C1 (stereo unspecified)	13µM*	x	-17%[10.9 µM]	3%	x	x
Cc1ccccc1-c1ccc2ncnc(N3CCNCC3)c2c1	16%	-1%	-22%	21%	-2%	0%[9.22 µM]
O=C(NCCc1ccccc1Cl)c1ccc2c(c1)nc1n2CCOC1	4µM*	x	-19%[10.9 µM]	16µM*	x	x
CCCCN1C(C(=O)c2ccccc2)=C(OC(=O)CC)c2ccccc2S1(=O)=O	16µM*	x	-24%[10.9 µM]	-21%	x	x
CCOC(=O)c1cnc2ccc(C)cc2c1Nc1ccc(N(CC)CC)cc1	13µM*	x	-13%[10.9 µM]	-7%	x	x
O=C(CCS(=O)(=O)c1nc(-c2cccs2)cc(C(F)(F)F)n1)Nc1cccc(O)c1	13µM*	x	7%[10.9 µM]	u	x	x
Fc1ccc(Cc2cn3cc(-c4ccc(Cl)cc4)nc3s2)cc1	-10%	x	-7%[10.9 µM]	u	x	x
CCOC(=O)C1CCN(C(=O)Cn2c(-c3cccs3)cc3cc(Cl)ccc32)CC1	x	x	x	-11%	x	x
C(#CC1C=CC2OC(c3ccccc3)OCC2O1)c1ccccc1 (stereo unspecified)	5%[9.22 µM]	-2%[9.22 µM]	x	-2%[9.22 µM]	x	x
COc1ccccc1CNC(=O)CC(c1ccc(C)cc1)N1Cc2ccccc2C1=O (stereo unspecified)	0%	x	-6%[10.9 µM]	3%	x	x
COc1ccccc1N1CCN(c2ncnc3c2cnn3-c2cc(Cl)ccc2C)CC1	13µM*	x	-13%[10.9 µM]	u	x	x
CC(C)c1cc(C(=O)Nc2ccc3c(c2)OCO3)no1	u	-1%	-58%	16µM*	3%	3%

Assay outcomes as filed in PubChem BioAssay.
